Experimental data published in PubChem BioAssay (NCI).
This is part of a sample that, as a whole, favours compounds with a hit. Of some 83,000 tested, about 20% had one in any assay.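 In brief: 96-well plates, 48 h treatment, single concentration, percent growth endpoint.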 Active and inactive are the calls of the source. Rule for the calls: active = growth percent below 10; inactive = the rest.

The compounds below were run on SNB-19 CNS (assay: NCI-60 one-dose screen, 48 h (100 = growth as untreated, 0 = no growth, -100 = all killed)). Conditions: 10 µM unless noted.

SMILES | growth
COc1ccc(C/C(=C(\C)c2ccc(OCCN3CCCC3)cc2)c2ccc(OCCN3CCCC3)cc2)cc1 | 72.6% (inactive)
CCOC(=O)Oc1c(OC)cc(C(=O)c2ccc(OC)c(O)c2OC)cc1OC | 25.9% (inactive)
CCCCOc1ccc(/C(C)=N/Nc2cc(C)nc3ccc(Br)cc23)cc1 | 91.9% (inactive)
O=[N+]([O-])c1cc(Br)c2cccc3c2c1CC3 | 98.7% (inactive)
CC(Oc1ccc(C(=O)O)cc1C(F)(F)F)c1ccc(Oc2ccccc2)cn1 (stereo unspecified) | 96.7% (inactive)
CCN1CCN(CCNc2nccc(-c3c(-c4cccc(OC)c4)nc4occn34)n2)S1(=O)=O | 113% (inactive)
Cn1c2ccccc2c2c3c(c4c5ccccc5n(C)c4c21)C(=O)OC3 | 92.7% (inactive)
COc1cc2c(cc1OC)C(=O)/C(=C/c1cc(C)c(O)c(C)c1)S2 | 38.7% (inactive)
O=C(/C=C/c1ccc(F)cc1)c1ccc(NC(=O)N2CCN(c3cc4c(cc3F)c(=O)c(C(=O)O)cn4C3CC3)CC2)cc1 | 88.1% (inactive)
O=C1c2ccc3c4c(ccc(c24)C(=O)N1CCCNCc1ccccc1Cl)C(=O)N(CCCNCc1ccccc1Cl)C3=O | -76.9% (active)
Cc1cccc(NC(=O)Nc2ccc(-n3cnc4cc(-c5ccc(O)cc5)ccc43)cc2)c1 | 28% (inactive)
c1ccc(-c2cn3c(ccc4ccccc43)n2)cc1 | 65% (inactive)
COc1cc2oc(-c3cccc(C(=O)Nc4ccccc4)c3)cc(=O)c2c(O)c1OC | 57.7% (inactive)
Cc1ccc(/C=N/NC(=O)CSc2nc3ccccc3c(=O)n2Cc2ccc(S(N)(=O)=O)cc2)cc1 | 89.9% (inactive)
C#CCNC(=O)c1cccc2c1cc(C)n2-c1nc2c(c(NCc3ccccc3)n1)CCCC2 | -24.9% (active)
COc1ccccc1NC(=O)C1CC(c2ccc(F)cc2)=NO1 (stereo unspecified) | 96.8% (inactive)
O=C1Nc2cc(-c3ccc(NC(=O)c4ccccc4)cc3)ccc2/C1=C/c1ccc[nH]1 | 98.8% (inactive)
C=CC(=O)N[C@@H](/C=C/C(=O)OCC)Cc1ccc(-c2cc(Cl)cc(Cl)c2)cc1 | 33.9% (inactive)
Cc1ccc(NC(=O)c2cc(-c3nc4ccccc4s3)c(=O)n(NS(=O)(=O)c3ccc(Cl)cc3)c2N)cc1 | 101% (inactive)

SMILES | growth
O=C1Nc2cc(-c3ccc(NC(=O)C4CC4)cc3)ccc2/C1=C/c1ccc[nH]1 | 94.7% (inactive)
O=S(=O)(NCCNc1nccc(-c2c(-c3cccc(F)c3)nc3sccn23)n1)c1ccccc1 | 55.9% (inactive)
O=C(NCCNc1nccc(-c2c(-c3cccc(F)c3)nc3sccn23)n1)c1ccc(Cl)cc1 | 71.9% (inactive)
COc1cc2oc(-c3cccc(C(=O)Nc4ccc(Cl)cc4)c3)cc(=O)c2c(O)c1OC | 28.4% (inactive)
O=C1OC(Cc2ccccc2)C1c1ccccc1 (stereo unspecified) | 99.1% (inactive)
CC(=O)Nc1ccc(-n2cnc3cc(-c4ccc(OCCN5CCCCC5)cc4)ccc32)cc1 | 88% (inactive)
O=C(N/N=C/c1ccc(Oc2ccccc2)cc1)c1cnn2c1NC(c1ccccc1)C2 (stereo unspecified) | 61% (inactive)
CCN(CC)CC[n+]1cc2cc(OC)c(OC)cc2c2ccc3cc4c(cc3c21)OCO4 | 14.5% (inactive)
O=Cc1cc2ccccc2nc1Oc1ccc(C(F)(F)F)cc1 | 90.7% (inactive)
Cc1cc2nc3c4cc(C=O)ccc4n(CCN(C)C)c3nc2cc1C | 28.1% (inactive)
N#Cc1cccc(-c2ccc3c(c2)NC(=O)/C3=C\c2ccc[nH]2)c1 | 91.2% (inactive)
CCc1c(Cl)nc(N)nc1Nc1ccc(C)c(C)c1 | 96.2% (inactive)
COc1cc(NC(C)CCCNC(=O)CCC(=O)NCCCNCCCCCCCCCCNCCCNC(=O)CCC(=O)NCCCC(C)Nc2cc(OC)cc3cccnc23)c2ncccc2c1 (stereo unspecified) | 60.5% [8 µM] (inactive)
Cc1ccccc1NS(=O)(=O)c1cccc(C(=O)Nc2ccc(Br)cc2)c1 | 42.9% [25 µM] (inactive)
COc1cc(/C=C\C(=O)O)ccc1OCc1ccccc1 | 99.2% (inactive)
CCCCCCCCOc1ccc(/C=N/Nc2cc(C)nc3ccc(Br)cc23)cc1 | 76.1% (inactive)
S=c1cc(S)c2cc(Br)ccc2[nH]1 | 94.1% (inactive)
CCOC(=O)CSc1nc2ccccc2c(=O)n1Cc1ccc(S(N)(=O)=O)cc1 | 99.2% (inactive)
C=C1C(=O)O[C@H]2[C@H]1CC/C(COC(=O)NCc1c[nH]c3ccc(Cl)cc13)=C\CC[C@@]1(C)O[C@@H]21 | 32.3% (inactive)

Each compound was assayed on U251 CNS in the same assay as above. Conditions: 10 µM unless noted.

SMILES | growth
COc1ccc(C/C(=C(\C)c2ccc(OCCN3CCCC3)cc2)c2ccc(OCCN3CCCC3)cc2)cc1 | -39.7% (active)
CCOC(=O)Oc1c(OC)cc(C(=O)c2ccc(OC)c(O)c2OC)cc1OC | 23.5% (inactive)
CCCCOc1ccc(/C(C)=N/Nc2cc(C)nc3ccc(Br)cc23)cc1 | 31.9% (inactive)
O=[N+]([O-])c1cc(Br)c2cccc3c2c1CC3 | 99.8% (inactive)
CC(Oc1ccc(C(=O)O)cc1C(F)(F)F)c1ccc(Oc2ccccc2)cn1 (stereo unspecified) | 94.4% (inactive)
CCN1CCN(CCNc2nccc(-c3c(-c4cccc(OC)c4)nc4occn34)n2)S1(=O)=O | 113% (inactive)
Cn1c2ccccc2c2c3c(c4c5ccccc5n(C)c4c21)C(=O)OC3 | 104% (inactive)
COc1cc2c(cc1OC)C(=O)/C(=C/c1cc(C)c(O)c(C)c1)S2 | 27.2% (inactive)
O=C(/C=C/c1ccc(F)cc1)c1ccc(NC(=O)N2CCN(c3cc4c(cc3F)c(=O)c(C(=O)O)cn4C3CC3)CC2)cc1 | 98.9% (inactive)
O=C1c2ccc3c4c(ccc(c24)C(=O)N1CCCNCc1ccccc1Cl)C(=O)N(CCCNCc1ccccc1Cl)C3=O | -52.8% (active)
Cc1cccc(NC(=O)Nc2ccc(-n3cnc4cc(-c5ccc(O)cc5)ccc43)cc2)c1 | 26.5% (inactive)
c1ccc(-c2cn3c(ccc4ccccc43)n2)cc1 | 51.8% (inactive)
COc1cc2oc(-c3cccc(C(=O)Nc4ccccc4)c3)cc(=O)c2c(O)c1OC | 36.9% (inactive)
Cc1ccc(/C=N/NC(=O)CSc2nc3ccccc3c(=O)n2Cc2ccc(S(N)(=O)=O)cc2)cc1 | 93.9% (inactive)
C#CCNC(=O)c1cccc2c1cc(C)n2-c1nc2c(c(NCc3ccccc3)n1)CCCC2 | -71.6% (active)
COc1ccccc1NC(=O)C1CC(c2ccc(F)cc2)=NO1 (stereo unspecified) | 96.3% (inactive)
O=C1Nc2cc(-c3ccc(NC(=O)c4ccccc4)cc3)ccc2/C1=C/c1ccc[nH]1 | 90.2% (inactive)
C=CC(=O)N[C@@H](/C=C/C(=O)OCC)Cc1ccc(-c2cc(Cl)cc(Cl)c2)cc1 | 20.2% (inactive)
Cc1ccc(NC(=O)c2cc(-c3nc4ccccc4s3)c(=O)n(NS(=O)(=O)c3ccc(Cl)cc3)c2N)cc1 | 104% (inactive)

SMILES | growth
O=C1Nc2cc(-c3ccc(NC(=O)C4CC4)cc3)ccc2/C1=C/c1ccc[nH]1 | 84% (inactive)
O=S(=O)(NCCNc1nccc(-c2c(-c3cccc(F)c3)nc3sccn23)n1)c1ccccc1 | 44% (inactive)
O=C(NCCNc1nccc(-c2c(-c3cccc(F)c3)nc3sccn23)n1)c1ccc(Cl)cc1 | 66.1% (inactive)
COc1cc2oc(-c3cccc(C(=O)Nc4ccc(Cl)cc4)c3)cc(=O)c2c(O)c1OC | 23% (inactive)
O=C1OC(Cc2ccccc2)C1c1ccccc1 (stereo unspecified) | 97.5% (inactive)
CC(=O)Nc1ccc(-n2cnc3cc(-c4ccc(OCCN5CCCCC5)cc4)ccc32)cc1 | 44% (inactive)
O=C(N/N=C/c1ccc(Oc2ccccc2)cc1)c1cnn2c1NC(c1ccccc1)C2 (stereo unspecified) | 48.1% (inactive)
CCN(CC)CC[n+]1cc2cc(OC)c(OC)cc2c2ccc3cc4c(cc3c21)OCO4 | -38.2% (active)
O=Cc1cc2ccccc2nc1Oc1ccc(C(F)(F)F)cc1 | 81.6% (inactive)
Cc1cc2nc3c4cc(C=O)ccc4n(CCN(C)C)c3nc2cc1C | 16.8% (inactive)
N#Cc1cccc(-c2ccc3c(c2)NC(=O)/C3=C\c2ccc[nH]2)c1 | 92.8% (inactive)
CCc1c(Cl)nc(N)nc1Nc1ccc(C)c(C)c1 | 88.1% (inactive)
COc1cc(NC(C)CCCNC(=O)CCC(=O)NCCCNCCCCCCCCCCNCCCNC(=O)CCC(=O)NCCCC(C)Nc2cc(OC)cc3cccnc23)c2ncccc2c1 (stereo unspecified) | 50.8% [8 µM] (inactive)
Cc1ccccc1NS(=O)(=O)c1cccc(C(=O)Nc2ccc(Br)cc2)c1 | 53% [25 µM] (inactive)
COc1cc(/C=C\C(=O)O)ccc1OCc1ccccc1 | 84.9% (inactive)
CCCCCCCCOc1ccc(/C=N/Nc2cc(C)nc3ccc(Br)cc23)cc1 | 16.5% (inactive)
S=c1cc(S)c2cc(Br)ccc2[nH]1 | 98.3% (inactive)
CCOC(=O)CSc1nc2ccccc2c(=O)n1Cc1ccc(S(N)(=O)=O)cc1 | 97.5% (inactive)
C=C1C(=O)O[C@H]2[C@H]1CC/C(COC(=O)NCc1c[nH]c3ccc(Cl)cc13)=C\CC[C@@]1(C)O[C@@H]21 | -3.11% (active)
